From the supplement of paper PMC10849652
Of roughly 7,900 targets only a part is listed; those with a hit were picked by preference. About 0.6% of all pairs of compound and target were hits.

Experiments:
Assay in all cases: log2 fold change, soluble protein after heating vs DMSO (PISA); higher = thermal stabilisation; K562 cells, 10 uM, 30 min; active = over 0.2 and 3.5 SD of the protein, either way, in both replicates (recomputed)
[1] = compound: C1=CC=C(C=C1)[C@H](COC2=CC3=C(C=C2)NC(=O)N3)NC(=O)C4=CC=CN(C4=O)CC5=CC(=C(C=C5)F)F
Outline: (§1)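 K562 cells at 2×10^6 cells/mL were given 10 μM compound for 30 min. Aliquots then went through 3 min of heating across 48°C-58°C, were pooled, and were extracted in PBS with 0.5% NP-40 at 4°C, and the supernatant after 21,000xg for 90 min was quantified by TMTpro 16plex LC-MS/MS with channel sums equalised. Thermal stability relative to control samples, from duplicates, is given as log2 fold change.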

[2] = compound: CC1=C(SC2=C1C(=N[C@H](C3=NN=C(N32)C)CC(=O)N)C4=CC=C(C=C4)Cl)C
Outline: as §1

[3] = compound: CC1=C2C(=CC=C1)N=C(N(C2=O)C3=CC=CC=C3C)CN4C=NC5=C(N=CN=C54)N
Outline: as §1

[4] = compound: Cc1sc2c(c1C)C(c1ccc(Cl)cc1)=N[C@@H](CC(=O)OC(C)(C)C)c1nnc(C)n1-2
Outline: as §1

[5] = compound: c1ccc([C@@H]2C[C@H]2NC2CCNCC2)cc1
Outline: as §1

Measured: log2 fold change

MARCKS (UniProt P29966)
Sequence of UniProt P29966 (P29966 whole entry, looked up): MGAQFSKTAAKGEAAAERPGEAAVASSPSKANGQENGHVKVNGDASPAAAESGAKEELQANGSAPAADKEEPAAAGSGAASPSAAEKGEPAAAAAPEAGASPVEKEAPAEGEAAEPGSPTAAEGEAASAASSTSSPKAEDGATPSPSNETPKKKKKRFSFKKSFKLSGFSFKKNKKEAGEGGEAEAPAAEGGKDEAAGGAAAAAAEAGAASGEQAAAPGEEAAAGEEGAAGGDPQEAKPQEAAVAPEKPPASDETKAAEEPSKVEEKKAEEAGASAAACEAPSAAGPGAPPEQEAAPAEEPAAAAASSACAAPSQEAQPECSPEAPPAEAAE
inactive: [1] 0 | [2] -0.046 | [3] -0.066 | [4] -0.065 | [5] 0.031

MCUR1 (UniProt Q96AQ8)
inactive: [1] -0.02 | [2] 0.018 | [3] 0.007 | [4] -0.008 | [5] -0.023

LPCAT3 (UniProt Q6P1A2)
inactive: [1] 0.019 | [2] 0.071 | [3] -0.011 | [4] -0.093 | [5] -0.052

IMMT isoform 2 (UniProt Q16891)
inactive: [1] 0.021 | [2] 0.029 | [3] 0.035 | [4] 0.091 | [5] 0.033

LNPK (UniProt Q9C0E8)
Sequence of UniProt Q9C0E8 (Q9C0E8 whole entry, looked up): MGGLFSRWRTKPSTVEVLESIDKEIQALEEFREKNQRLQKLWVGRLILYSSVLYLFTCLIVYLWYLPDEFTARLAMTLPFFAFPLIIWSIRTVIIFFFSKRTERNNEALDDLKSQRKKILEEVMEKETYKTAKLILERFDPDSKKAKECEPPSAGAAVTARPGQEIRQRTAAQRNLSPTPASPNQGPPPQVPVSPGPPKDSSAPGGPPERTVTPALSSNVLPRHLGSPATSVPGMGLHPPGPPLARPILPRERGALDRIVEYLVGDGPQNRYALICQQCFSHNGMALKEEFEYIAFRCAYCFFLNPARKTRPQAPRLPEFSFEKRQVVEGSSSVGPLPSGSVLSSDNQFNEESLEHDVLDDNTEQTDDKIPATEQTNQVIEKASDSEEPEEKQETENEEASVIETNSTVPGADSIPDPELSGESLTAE
inactive: [1] 0.015 | [2] 0.015 | [3] 0.009 | [4] -0.01 | [5] 0.016

MICU1 isoform 3 (UniProt Q9BPX6)
inactive: [1] 0.005 | [2] -0.033 | [3] -0.06 | [4] 0.02 | [5] -0.036

KIAA1324L (UniProt A8MWY0)
inactive: [1] 0.041 | [2] 0.044 | [3] 0 | [4] -0.001 | [5] 0.035

KRAS isoform 2 (UniProt P01116)
Sequence of UniProt P01116 (P01116 whole entry, looked up): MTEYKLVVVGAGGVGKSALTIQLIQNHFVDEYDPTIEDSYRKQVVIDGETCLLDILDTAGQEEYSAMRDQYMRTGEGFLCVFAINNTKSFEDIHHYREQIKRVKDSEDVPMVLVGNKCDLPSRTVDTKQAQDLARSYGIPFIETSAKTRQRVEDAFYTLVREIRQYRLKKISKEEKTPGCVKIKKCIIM
inactive: [1] -0.002 | [2] -0.065 | [3] 0.096 | [4] 0.005 | [5] 0.053

INPP5B (UniProt P32019)
inactive: [1] -0.067 | [2] 0.056 | [3] 0.024 | [4] 0.086 | [5] -0.035

MAPK14 (UniProt Q16539)
Sequence of UniProt Q16539 (Q16539 whole entry, looked up): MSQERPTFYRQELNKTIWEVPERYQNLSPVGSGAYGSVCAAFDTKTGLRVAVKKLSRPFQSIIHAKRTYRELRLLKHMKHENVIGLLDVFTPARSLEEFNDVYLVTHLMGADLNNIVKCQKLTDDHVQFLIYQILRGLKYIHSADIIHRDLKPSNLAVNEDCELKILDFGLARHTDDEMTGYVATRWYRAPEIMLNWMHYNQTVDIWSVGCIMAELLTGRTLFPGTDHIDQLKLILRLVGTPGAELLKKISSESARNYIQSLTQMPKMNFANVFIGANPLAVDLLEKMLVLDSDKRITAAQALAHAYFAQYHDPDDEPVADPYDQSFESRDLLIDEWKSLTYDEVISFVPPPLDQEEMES
inactive: [1] -0.01 | [2] 0.153 | [3] 0.061 | [4] -0.03 | [5] -0.089

LGALS8 isoform 2 (UniProt O00214)
inactive: [1] -0.032 | [2] 0.011 | [3] -0.166 | [4] -0.022 | [5] -0.12

INTS7 (UniProt Q9NVH2)
Sequence of UniProt Q9NVH2 (Q9NVH2 whole entry, looked up): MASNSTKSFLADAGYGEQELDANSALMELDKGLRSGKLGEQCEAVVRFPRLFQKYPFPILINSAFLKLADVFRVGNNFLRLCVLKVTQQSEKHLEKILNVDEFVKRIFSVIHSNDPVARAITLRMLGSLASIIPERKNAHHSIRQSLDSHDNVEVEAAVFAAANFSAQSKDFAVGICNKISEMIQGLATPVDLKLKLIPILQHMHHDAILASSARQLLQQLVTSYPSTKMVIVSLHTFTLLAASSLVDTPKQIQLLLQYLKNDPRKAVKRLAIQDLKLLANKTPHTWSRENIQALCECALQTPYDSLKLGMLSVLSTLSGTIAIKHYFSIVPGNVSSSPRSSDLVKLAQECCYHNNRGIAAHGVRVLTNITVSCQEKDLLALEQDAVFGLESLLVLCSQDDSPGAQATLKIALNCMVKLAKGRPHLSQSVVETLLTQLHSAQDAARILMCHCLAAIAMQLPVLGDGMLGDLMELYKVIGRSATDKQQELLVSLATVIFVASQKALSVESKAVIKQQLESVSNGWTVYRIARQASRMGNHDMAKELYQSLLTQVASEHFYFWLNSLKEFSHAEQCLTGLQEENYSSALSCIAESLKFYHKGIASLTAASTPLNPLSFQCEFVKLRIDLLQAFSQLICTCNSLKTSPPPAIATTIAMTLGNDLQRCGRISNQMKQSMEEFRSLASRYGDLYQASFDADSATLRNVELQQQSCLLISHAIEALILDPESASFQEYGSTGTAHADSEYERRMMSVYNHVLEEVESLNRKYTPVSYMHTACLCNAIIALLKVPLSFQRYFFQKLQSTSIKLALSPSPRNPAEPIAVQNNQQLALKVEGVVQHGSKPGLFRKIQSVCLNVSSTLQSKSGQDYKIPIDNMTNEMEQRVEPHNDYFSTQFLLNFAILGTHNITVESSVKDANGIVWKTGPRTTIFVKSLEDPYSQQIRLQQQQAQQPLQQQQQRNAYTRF
inactive: [1] -0.005 | [2] 0.086 | [3] 0.001 | [4] -0.085 | [5] -0.054

LRBA (UniProt P50851)
inactive: [1] -0.016 | [2] 0.05 | [3] 0.088 | [4] 0 | [5] -0.023

ILF2 (UniProt Q12905)
inactive: [1] 0.047 | [2] -0.078 | [3] -0.141 | [4] 0.14 | [5] 0.034

KIF11 (UniProt P52732)
inactive: [1] -0.044 | [2] -0.011 | [3] 0.074 | [4] 0.092 | [5] -0.027

IKZF1 (UniProt Q13422)
Sequence of UniProt Q13422 (Q13422 whole entry, looked up): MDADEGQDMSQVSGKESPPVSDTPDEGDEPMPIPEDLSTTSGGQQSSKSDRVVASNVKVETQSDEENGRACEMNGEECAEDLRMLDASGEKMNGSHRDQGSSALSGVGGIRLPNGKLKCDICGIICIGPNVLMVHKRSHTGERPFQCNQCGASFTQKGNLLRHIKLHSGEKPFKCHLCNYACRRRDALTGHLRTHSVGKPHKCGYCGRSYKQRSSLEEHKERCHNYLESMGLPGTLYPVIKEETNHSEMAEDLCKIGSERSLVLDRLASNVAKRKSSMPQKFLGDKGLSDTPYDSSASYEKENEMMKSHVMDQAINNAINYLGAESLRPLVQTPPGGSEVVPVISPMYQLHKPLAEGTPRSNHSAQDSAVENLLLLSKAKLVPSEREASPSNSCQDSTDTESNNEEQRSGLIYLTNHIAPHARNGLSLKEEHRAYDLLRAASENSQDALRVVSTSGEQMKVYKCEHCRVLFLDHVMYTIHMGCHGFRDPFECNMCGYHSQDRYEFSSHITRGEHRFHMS
inactive: [1] -0.011 | [2] 0.05 | [3] 0.15 | [4] -0.009 | [5] 0.014

IRAK4 (UniProt Q9NWZ3)
Sequence of UniProt Q9NWZ3 (Q9NWZ3 whole entry, looked up): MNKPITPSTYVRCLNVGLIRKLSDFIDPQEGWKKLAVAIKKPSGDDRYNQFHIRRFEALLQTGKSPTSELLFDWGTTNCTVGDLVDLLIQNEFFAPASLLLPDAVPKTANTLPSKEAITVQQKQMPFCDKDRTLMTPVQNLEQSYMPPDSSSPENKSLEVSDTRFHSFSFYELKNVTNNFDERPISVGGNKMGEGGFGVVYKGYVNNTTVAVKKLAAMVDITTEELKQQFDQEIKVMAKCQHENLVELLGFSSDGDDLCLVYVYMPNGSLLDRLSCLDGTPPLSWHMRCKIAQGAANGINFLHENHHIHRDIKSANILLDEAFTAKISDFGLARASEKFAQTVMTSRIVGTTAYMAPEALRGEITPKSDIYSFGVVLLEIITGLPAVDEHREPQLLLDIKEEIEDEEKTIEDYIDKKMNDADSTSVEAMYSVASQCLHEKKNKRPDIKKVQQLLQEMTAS
inactive: [1] -0.077 | [2] -0.006 | [3] 0.009 | [4] -0.012 | [5] -0.056

MIEF1 (UniProt L0R8F8)
inactive: [1] 0.072 | [2] 0.026 | [3] 0.039 | [4] -0.092 | [5] 0.007

IGFBP2 (UniProt P18065)
Sequence of UniProt P18065 (P18065 whole entry, looked up): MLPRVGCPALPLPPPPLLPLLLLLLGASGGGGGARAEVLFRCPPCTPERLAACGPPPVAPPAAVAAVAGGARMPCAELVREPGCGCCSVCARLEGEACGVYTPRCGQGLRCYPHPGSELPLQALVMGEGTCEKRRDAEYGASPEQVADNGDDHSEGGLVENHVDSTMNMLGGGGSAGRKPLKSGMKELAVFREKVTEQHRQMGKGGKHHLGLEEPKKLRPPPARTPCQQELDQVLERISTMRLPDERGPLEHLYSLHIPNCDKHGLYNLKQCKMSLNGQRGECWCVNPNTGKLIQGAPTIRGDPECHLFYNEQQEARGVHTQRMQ
inactive: [1] -0.121 | [2] -0.101 | [3] 0.131 | [4] -0.295 | [5] 0.062

ITPRIP (UniProt Q8IWB1)
Sequence of UniProt Q8IWB1 (Q8IWB1 whole entry, looked up): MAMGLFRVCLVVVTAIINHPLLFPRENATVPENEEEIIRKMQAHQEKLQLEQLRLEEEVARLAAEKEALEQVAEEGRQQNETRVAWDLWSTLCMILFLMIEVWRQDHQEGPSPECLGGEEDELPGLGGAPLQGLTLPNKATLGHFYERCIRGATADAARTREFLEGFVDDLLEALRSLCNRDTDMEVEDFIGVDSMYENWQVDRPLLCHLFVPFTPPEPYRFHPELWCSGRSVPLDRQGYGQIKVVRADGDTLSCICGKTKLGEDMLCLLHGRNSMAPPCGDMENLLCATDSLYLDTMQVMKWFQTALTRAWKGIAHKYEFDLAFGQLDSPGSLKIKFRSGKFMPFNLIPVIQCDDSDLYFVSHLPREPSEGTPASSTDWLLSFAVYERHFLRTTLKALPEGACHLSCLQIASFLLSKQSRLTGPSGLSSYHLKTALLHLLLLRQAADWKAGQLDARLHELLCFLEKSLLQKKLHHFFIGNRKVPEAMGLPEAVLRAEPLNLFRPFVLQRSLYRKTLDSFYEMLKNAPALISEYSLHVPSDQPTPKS
inactive: [1] -0.024 | [2] 0.096 | [3] 0.054 | [4] -0.081 | [5] 0.027

IPO13 (UniProt O94829)
inactive: [1] -0.005 | [2] 0.008 | [3] 0.098 | [4] 0.037 | [5] 0.034

MFSD1 isoform 6 (UniProt Q9H3U5)
inactive: [1] 0.001 | [2] 0.045 | [3] 0.043 | [4] -0.029 | [5] 0.039

LTV1 (UniProt Q96GA3)
inactive: [1] -0.02 | [2] -0.137 | [3] -0.033 | [4] 0.17 | [5] 0

MAP4K5 (UniProt Q9Y4K4)
Sequence of UniProt Q9Y4K4 (Q9Y4K4 whole entry, looked up): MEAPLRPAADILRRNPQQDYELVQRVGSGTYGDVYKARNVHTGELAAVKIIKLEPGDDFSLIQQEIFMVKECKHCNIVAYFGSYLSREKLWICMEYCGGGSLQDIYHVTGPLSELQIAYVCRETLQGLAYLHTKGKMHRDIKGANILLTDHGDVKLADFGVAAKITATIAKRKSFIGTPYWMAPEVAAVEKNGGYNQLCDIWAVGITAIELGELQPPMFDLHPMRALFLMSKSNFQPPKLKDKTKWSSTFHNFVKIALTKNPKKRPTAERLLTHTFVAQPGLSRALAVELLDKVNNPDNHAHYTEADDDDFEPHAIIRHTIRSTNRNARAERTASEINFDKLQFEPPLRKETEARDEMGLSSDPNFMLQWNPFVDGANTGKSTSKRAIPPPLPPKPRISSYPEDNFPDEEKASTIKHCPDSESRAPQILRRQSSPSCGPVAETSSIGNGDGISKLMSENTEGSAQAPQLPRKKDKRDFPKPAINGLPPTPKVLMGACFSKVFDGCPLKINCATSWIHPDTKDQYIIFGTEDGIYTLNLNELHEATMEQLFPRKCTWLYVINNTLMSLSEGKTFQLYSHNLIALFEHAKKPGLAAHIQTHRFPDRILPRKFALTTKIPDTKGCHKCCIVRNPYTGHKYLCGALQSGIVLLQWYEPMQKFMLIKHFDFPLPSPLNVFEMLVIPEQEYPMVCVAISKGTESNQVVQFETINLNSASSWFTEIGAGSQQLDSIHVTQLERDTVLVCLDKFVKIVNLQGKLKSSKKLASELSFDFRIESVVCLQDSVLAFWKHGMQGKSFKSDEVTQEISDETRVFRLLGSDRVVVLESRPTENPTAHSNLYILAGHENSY
inactive: [1] 0.055 | [2] -0.039 | [3] 0.107 | [4] 0.05 | [5] 0.062
